{
  "source": "the supplement of paper PMC11732987",
  "about": "“Enantioselective OTUD7B fragment discovery through chemoproteomics screening and high-throughput optimisation” (Communications Chemistry, 2025)",
  "assay_in_all_cases": "log2 ratio of Biotin-Ahx-Ub-VS probe labelling (fragment/DMSO); higher = less target engagement (more negative = stronger competition), active = hit call of the paper (q ≤ 0.05, log2 ratio ≤ -1)",
  "conditions_in_all_cases": "compound concentration: 200 uM; treatment time: 3 h",
  "key": {"OTUD6B": {"target": "T1, OTUD6B (UniProt Q8N6M0)", "T1 sequence (whole entry)": "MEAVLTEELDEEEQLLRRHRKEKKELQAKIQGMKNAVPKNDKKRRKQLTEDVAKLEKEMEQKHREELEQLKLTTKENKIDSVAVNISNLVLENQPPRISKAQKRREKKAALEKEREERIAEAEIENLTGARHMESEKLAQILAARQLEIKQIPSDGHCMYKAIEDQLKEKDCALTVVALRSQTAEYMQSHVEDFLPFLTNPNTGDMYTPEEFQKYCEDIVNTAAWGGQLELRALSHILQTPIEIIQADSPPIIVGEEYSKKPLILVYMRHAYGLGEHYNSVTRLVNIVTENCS", "summary_of_the_method": "(§1)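 Triplicate samples of HEK293T lysate, 495 µg each, received fragment at 200 µM or vehicle for 3 h, followed by Biotin-Ahx-Ub-VS (0.5 µM final) for 1 h. After NeutrAvidin enrichment of labelled DUBs and LysC/trypsin digestion, peptides were run by diaPASEF LC-MS/MS. The values are average log2 fragment/vehicle ratios from global-median-normalised Spectronaut label-free quantities, tested by unpaired t-test on proteins having ≥2 unique peptides.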"}, "OTUD7B": {"target": "T2, OTUD7B (UniProt Q6GQQ9)", "T2 sequence (whole entry)": "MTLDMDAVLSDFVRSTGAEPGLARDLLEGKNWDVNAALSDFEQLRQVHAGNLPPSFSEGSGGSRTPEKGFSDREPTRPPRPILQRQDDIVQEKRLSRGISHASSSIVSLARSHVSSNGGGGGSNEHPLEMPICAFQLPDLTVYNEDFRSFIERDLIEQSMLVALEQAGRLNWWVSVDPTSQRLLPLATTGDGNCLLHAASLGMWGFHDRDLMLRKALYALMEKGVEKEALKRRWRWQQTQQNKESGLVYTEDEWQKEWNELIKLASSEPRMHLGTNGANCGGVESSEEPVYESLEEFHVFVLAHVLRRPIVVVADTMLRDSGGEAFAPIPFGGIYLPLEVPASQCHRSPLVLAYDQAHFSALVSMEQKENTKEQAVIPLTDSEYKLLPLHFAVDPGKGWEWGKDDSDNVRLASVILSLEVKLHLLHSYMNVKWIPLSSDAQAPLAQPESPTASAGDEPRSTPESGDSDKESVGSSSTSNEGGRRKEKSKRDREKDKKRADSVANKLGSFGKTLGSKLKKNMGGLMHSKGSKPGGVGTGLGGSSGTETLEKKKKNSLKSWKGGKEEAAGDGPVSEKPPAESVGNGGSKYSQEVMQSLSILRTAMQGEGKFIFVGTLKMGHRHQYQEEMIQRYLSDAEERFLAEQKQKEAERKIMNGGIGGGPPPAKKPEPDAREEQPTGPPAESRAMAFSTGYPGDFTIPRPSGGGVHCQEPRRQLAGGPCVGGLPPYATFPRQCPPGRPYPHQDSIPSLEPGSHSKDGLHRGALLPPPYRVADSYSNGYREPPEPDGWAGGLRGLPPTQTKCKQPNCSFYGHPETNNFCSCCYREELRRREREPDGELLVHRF", "summary_of_the_method": "as §1"}, "PRPF8": {"target": "PRPF8 (UniProt Q6P2Q9)", "summary_of_the_method": "as §1"}, "PSMD7": {"target": "T3, PSMD7 (UniProt P51665)", "T3 sequence (whole entry)": "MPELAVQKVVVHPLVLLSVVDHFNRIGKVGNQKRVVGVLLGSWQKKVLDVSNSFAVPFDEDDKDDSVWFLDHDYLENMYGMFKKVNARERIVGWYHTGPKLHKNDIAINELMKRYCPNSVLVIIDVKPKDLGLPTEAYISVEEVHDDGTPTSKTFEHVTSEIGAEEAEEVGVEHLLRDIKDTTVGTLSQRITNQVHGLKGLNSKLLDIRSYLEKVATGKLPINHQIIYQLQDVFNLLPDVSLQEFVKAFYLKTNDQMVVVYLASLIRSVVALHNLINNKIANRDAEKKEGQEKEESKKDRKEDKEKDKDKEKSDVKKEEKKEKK", "summary_of_the_method": "as §1"}, "UCHL1": {"target": "UCHL1 (UniProt P09936)", "sequence (P09936 whole entry, looked up)": "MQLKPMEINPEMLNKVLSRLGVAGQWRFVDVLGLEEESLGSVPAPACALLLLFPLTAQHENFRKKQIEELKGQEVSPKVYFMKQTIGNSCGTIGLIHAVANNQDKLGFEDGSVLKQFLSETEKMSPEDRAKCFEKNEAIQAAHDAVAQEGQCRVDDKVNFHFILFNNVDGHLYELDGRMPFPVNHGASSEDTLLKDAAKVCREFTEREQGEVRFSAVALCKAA", "summary_of_the_method": "as §1"}, "UCHL3": {"target": "T4, UCHL3 (UniProt P15374)", "T4 sequence (whole entry)": "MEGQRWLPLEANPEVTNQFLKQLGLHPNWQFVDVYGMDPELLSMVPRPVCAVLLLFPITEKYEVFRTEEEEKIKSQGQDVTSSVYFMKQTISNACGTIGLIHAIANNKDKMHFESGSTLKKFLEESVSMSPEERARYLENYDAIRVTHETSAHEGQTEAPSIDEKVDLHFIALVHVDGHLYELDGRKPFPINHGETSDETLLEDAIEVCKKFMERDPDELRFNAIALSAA", "summary_of_the_method": "as §1"}, "UCHL5": {"target": "T5, UCHL5 (UniProt Q9Y5K5)", "T5 sequence (whole entry)": "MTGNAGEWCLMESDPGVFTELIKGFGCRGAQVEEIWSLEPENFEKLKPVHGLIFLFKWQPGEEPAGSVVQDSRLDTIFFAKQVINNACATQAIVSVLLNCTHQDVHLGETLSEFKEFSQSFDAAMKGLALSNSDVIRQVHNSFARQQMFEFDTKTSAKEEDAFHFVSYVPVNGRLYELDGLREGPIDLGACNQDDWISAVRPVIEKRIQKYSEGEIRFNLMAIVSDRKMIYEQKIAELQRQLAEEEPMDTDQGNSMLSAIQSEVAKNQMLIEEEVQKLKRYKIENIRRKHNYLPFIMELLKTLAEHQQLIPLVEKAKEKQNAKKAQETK", "summary_of_the_method": "as §1"}, "USP10": {"target": "USP10 (UniProt Q14694)", "sequence (Q14694 whole entry)": "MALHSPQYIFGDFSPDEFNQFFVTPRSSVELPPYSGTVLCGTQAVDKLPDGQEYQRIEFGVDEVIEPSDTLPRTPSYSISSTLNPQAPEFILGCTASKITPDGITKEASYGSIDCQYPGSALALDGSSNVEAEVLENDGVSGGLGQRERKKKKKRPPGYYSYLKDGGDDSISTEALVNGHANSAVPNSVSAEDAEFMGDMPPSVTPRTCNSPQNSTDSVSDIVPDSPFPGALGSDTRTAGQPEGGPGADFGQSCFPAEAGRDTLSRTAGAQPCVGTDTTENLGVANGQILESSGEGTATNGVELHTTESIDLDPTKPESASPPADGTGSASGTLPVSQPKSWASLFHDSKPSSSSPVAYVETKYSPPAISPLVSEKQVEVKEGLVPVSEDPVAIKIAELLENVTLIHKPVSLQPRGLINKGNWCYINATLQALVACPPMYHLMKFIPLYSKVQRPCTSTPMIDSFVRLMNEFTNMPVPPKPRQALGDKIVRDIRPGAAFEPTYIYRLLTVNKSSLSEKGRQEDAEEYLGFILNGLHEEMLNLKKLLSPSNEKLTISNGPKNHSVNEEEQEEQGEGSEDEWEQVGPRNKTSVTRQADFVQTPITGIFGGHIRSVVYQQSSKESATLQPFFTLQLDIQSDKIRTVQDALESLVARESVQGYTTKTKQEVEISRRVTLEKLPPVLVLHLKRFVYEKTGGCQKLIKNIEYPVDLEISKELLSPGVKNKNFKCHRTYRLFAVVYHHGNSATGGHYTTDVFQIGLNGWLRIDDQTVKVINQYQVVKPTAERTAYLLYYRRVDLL", "summary_of_the_method": "as §1"}, "USP15": {"target": "T6, USP15 (UniProt Q9Y4E8)", "T6 sequence (whole entry)": "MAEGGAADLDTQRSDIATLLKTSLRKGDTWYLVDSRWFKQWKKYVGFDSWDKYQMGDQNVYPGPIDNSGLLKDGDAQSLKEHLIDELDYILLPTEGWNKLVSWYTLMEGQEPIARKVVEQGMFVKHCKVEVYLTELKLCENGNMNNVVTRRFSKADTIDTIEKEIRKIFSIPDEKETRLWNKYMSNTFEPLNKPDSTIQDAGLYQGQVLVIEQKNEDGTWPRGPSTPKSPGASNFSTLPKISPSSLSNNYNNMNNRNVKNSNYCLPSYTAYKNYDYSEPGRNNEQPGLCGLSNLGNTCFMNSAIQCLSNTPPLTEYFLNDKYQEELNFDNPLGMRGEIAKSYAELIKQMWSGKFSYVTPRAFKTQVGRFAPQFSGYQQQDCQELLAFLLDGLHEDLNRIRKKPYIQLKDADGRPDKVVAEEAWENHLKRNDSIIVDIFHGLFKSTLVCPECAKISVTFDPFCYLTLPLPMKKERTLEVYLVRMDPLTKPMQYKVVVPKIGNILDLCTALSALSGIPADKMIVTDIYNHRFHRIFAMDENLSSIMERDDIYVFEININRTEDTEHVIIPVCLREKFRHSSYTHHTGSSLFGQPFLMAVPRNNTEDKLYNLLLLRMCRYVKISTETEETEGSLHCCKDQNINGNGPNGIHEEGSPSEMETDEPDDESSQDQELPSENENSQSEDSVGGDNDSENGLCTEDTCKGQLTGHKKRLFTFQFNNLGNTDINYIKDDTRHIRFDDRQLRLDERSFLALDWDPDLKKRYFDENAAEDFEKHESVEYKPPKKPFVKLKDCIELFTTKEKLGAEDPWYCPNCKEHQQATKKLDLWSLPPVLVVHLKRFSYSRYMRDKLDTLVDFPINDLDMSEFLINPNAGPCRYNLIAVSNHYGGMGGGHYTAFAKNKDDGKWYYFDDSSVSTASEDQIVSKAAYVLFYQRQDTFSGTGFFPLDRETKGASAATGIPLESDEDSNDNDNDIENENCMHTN", "summary_of_the_method": "as §1"}, "USP16": {"target": "USP16 (UniProt Q9Y5T5)", "sequence (Q9Y5T5 whole entry, looked up)": "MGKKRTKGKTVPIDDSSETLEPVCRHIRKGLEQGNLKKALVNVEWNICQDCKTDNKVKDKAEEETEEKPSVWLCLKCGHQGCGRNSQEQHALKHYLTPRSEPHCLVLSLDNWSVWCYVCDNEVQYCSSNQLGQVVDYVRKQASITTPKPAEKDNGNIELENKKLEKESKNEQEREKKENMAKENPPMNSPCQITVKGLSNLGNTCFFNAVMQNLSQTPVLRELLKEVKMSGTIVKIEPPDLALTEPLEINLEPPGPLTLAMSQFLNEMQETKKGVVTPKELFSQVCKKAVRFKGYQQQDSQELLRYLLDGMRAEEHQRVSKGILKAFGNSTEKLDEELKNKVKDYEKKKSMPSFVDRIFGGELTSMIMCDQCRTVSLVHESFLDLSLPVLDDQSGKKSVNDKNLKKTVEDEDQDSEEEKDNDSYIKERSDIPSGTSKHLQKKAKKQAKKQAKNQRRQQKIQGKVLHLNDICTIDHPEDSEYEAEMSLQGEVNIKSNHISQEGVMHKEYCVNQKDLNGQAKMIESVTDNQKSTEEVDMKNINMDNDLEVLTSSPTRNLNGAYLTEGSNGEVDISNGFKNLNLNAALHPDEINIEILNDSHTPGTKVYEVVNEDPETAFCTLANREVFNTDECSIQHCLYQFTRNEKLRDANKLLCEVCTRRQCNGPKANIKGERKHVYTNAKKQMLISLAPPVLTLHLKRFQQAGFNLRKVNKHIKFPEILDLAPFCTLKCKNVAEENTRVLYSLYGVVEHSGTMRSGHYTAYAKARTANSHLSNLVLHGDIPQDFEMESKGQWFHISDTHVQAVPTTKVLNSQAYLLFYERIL", "summary_of_the_method": "as §1"}},
  "note": "A number with no mark means an inactive call.",
  "data": [
    {"compound": "O=C(CCl)N1CCOC2(CCC2)C1", "values": [
      {"measurement": "log2 ratio of Biotin-Ahx-Ub-VS probe labelling", "setting": "OTUD6B", "value": 0.01},
      {"measurement": "log2 ratio of Biotin-Ahx-Ub-VS probe labelling", "setting": "OTUD7B", "value": "-1.29 (active)"},
      {"measurement": "log2 ratio of Biotin-Ahx-Ub-VS probe labelling", "setting": "PRPF8", "value": -0.0922},
      {"measurement": "log2 ratio of Biotin-Ahx-Ub-VS probe labelling", "setting": "PSMD7", "value": -0.254},
      {"measurement": "log2 ratio of Biotin-Ahx-Ub-VS probe labelling", "setting": "UCHL1", "value": "-1.53 (active)"},
      {"measurement": "log2 ratio of Biotin-Ahx-Ub-VS probe labelling", "setting": "UCHL3", "value": 0.273},
      {"measurement": "log2 ratio of Biotin-Ahx-Ub-VS probe labelling", "setting": "UCHL5", "value": -0.0117},
      {"measurement": "log2 ratio of Biotin-Ahx-Ub-VS probe labelling", "setting": "USP10", "value": 0.0764},
      {"measurement": "log2 ratio of Biotin-Ahx-Ub-VS probe labelling", "setting": "USP15", "value": 0.059},
      {"measurement": "log2 ratio of Biotin-Ahx-Ub-VS probe labelling", "setting": "USP16", "value": 0.246}
    ]}
  ]
}
